# Changes are numbered by the printed parent chain. The full ranking holds about 5,800 sequences; the median of “enrichment r” is about 0.54, and the highest 2% start at about 16. The sample as a whole holds a higher share of the highest values than the screen did.
# B1: chr22:41636480:41636706:+|CDS|ENSG00000196419|unk|FALSE|unique (ssRNA)
# RNA: GGGAGUUCUACAGUCCGACGAUCAUGGGCCACGGAUCUGACUACUCACUCAGUGAAGUGCUGUGGGUCUGUGCCAACCUCUUUAGUGAUGUCCAAUUCAAGAUGAGUCAUAAGAGGAUCAUGCUGUUCACCAAUGAAGACAACCAACAGAGGAUUGAGCAUCA
# B2: chr1:223774945:223775046:+|3pUTR|ENSG00000162909|msi1|total|mutant (ssRNA)
# RNA: GGGAGUUCUACAGUCCGACGAUCAAAUACACUUUGUAUCUGGACCUCAAAAUUAUGGGAACAUUUACUUAAACGGAUGAUCACCGCUGAAAAUAAUGAUACUGUCAAUUUGAGACCGCAGAAGUUUCACACAUCAAAGUAAAACAACAGAGGAUUGAGCAUCA
# B3: chr2:108783740:108783841:+|CDS_3pUTR|ENSG00000153201|msi1_unk|FALSE|overlapping (ssRNA)
# RNA: GGGAGUUCUACAGUCCGACGAUCCAAUAAUUCUCAAUUUGUUAUAACACUGAAGAAAGCAGAACAUUUGGACUUUAAGCAUGUAGUAUUUGGGUUUGUUAAGGAUGGCAUGGAUACUGUGAAAAAGAUUGAAUCAUUUGGUUCCAACAGAGGAUUGAGCAUCA
# B4: chr16:61647241:61654101:-|three_prime_utr|ENSG00000150394|control|control|control (ssRNA)
# RNA: GGGAGUUCUACAGUCCGACGAUCAAAGAAACUUGACAGUGGAUUAUAAAUAAAUCACUGGAACUGAGCAUUCUGUAAUAUUCUAGGGUCACUCCCCUUAGAUACAACCAAUGUGGCUAUUUGUUUUAGAGGCAAGUUUAGCACCAACAGAGGAUUGAGCAUCA
# B5: chr1:62864655:62864756:+|3pUTR|ENSG00000125703|unk|FALSE|unique (ssRNA)
# RNA: GGGAGUUCUACAGUCCGACGAUCUUUGUUAACUGUGAUAUGCAUACACUUAUAUAAGCAGAAUUAUGAGUUAAAGUAAUACUUAGCAAUAUGAUUUUAUAAUGGCUCCUCAUUAUGCUUGCUGUUGAACCUUUUAUGAGGAGUCAACAGAGGAUUGAGCAUCA
# B6: chr6:145382534:145384023:-|three_prime_utr|ENSG00000112425|control|control|control (ssRNA)
# RNA: GGGAGUUCUACAGUCCGACGAUCUCAACAUGAUUUAACAGAUCUAUAUGUUAAAGGAGAAAAAGAUAUGUGGAUGCUAUCAAUAGUAGCUGAAAAGCAUUUUCAGAAAUCUGUAAGUAGAGGAAAUGUAUUCAUAUGUUUCUACAACAGAGGAUUGAGCAUCA
# B7: chr8:42175503:42175666:-|3pUTR|ENSG00000104368|msi1|total|mutant (ssRNA)
# RNA: GGGAGUUCUACAGUCCGACGAUCAUGAAAGCAUGUCUCAACCGUAAAAGAUAACAAGAUCUUUCAGGAAAGACGGAUUGCAUCCGAAACCGACAGUAUAUUUACCGUCACAAGAGCCCAGCAGGGCCUCAAAGUUGGGGCAGGCAACAGAGGAUUGAGCAUCA
# B8: chr12:123662440:123662541:+|3pUTR|ENSG00000111358|unk|FALSE|unique (ssRNA)
# RNA: GGGAGUUCUACAGUCCGACGAUCAAUGGAAAUCACAAUUUUAAGUCUAGGAAAUAAAGUAUUAUAUAUACUUUCAAACAAGCUAGCAAGGCUUUUAUUAUUACUUUUUUAUUUGAAAUAUCUUAUAUAUUUGGUUAGUUCUGUCAACAGAGGAUUGAGCAUCA
# B9: chr8:42175503:42175666:-|3pUTR|ENSG00000104368|msi1|FALSE|unique (ssRNA)
# RNA: B7 RNA with C41U, C42A, C83U, C84A, C89U, C90A, C104U, C105A
# B10: ENSG00000070961:be:win_6051|3pUTR|ENSG00000070961|bound_else_gene|NA|bound_elsewhere_windowed (ssRNA)
# RNA: GGGAGUUCUACAGUCCGACGAUCCAGAAAUUUCCAGAGCAUUAUGUAGGUAGAAAAAAAUGCAAGCAAGCUGUUAAAGAUCUUGGAUCCCAUUAUAUAGUAUGUAUAGCUGAAAUCUGUAAUUCAAUCACUUUUUCUCUUUUACAACAGAGGAUUGAGCAUCA
# B11: chr3:62294137:62294238:+|3pUTR|ENSG00000144724|msi1|FALSE|unique (ssRNA)
# RNA: GGGAGUUCUACAGUCCGACGAUCUGAGACCCUUUAGUUAUUCUCCAUUAAUGCUUCUUAGUUUGUAAUACCAUACCUCACAGUAGGUAGAAGAAUGAAAACUUCUGCAGGUGUGUAAUUUUGAAACUAGUCCUCUAAAAAUUCCAACAGAGGAUUGAGCAUCA
# B12: chr3:97755980:97756081:+|3pUTR|ENSG00000080224|unk|total|mutant (ssRNA)
# RNA: GGGAGUUCUACAGUCCGACGAUCUAAUUAAAAAUCUCUUUCCUACCUUCCGUAAUUUGCCGGAUGAACUGUAUGCAUUCCGACCGAAAUUGCUUUUGUUAAAUUUACAUUUAAACACAUCUUCAUUCACUCCGAGAAGCCAUACAACAGAGGAUUGAGCAUCA
# B13: chr8:74853834:74853946:+|3pUTR|ENSG00000137558|unk|FALSE|unique (ssRNA)
# RNA: GGGAGUUCUACAGUCCGACGAUCAAGUGCUUUUUUUUUUCUGAAUUAAUUAGGUAUUGGUAAAAUAUAUUUUUAAAUUUAGUUAGCUUUAUAAACACAAUUAGAAUUACAAUUAAUUAACAGAGGUAUAAUUGUCUCACUUUCCAACAGAGGAUUGAGCAUCA
# B14: ENSG00000070961:be:win_6001|3pUTR|ENSG00000070961|bound_else_gene|NA|bound_elsewhere_windowed (ssRNA)
# RNA: GGGAGUUCUACAGUCCGACGAUCCAAGACAUGCUUAGUGUGUAUUUCUCUCUUUGAGACACUGUAAUUUCUACCAGAAAUUUCCAGAGCAUUAUGUAGGUAGAAAAAAAUGCAAGCAAGCUGUUAAAGAUCUUGGAUCCCAUUCAACAGAGGAUUGAGCAUCA
# B15: chr3:97755980:97756081:+|3pUTR|ENSG00000080224|unk|FALSE|unique (ssRNA)
# RNA: B12 RNA with C49U, C50A, C59U, C60A, C79U, C80A, C83U, C84A, C131U, C132A
# B16: chr8:74853834:74853946:+|3pUTR|ENSG00000137558|unk|total|mutant (ssRNA)
# RNA: B13 RNA with U50C, A51C, U79C, A80C, U83C, A84C, U101C, A102C
# B17: chr12:89642165:89642281:-|CDS|ENSG00000070961|unk|total|mutant (ssRNA)
# RNA: GGGAGUUCUACAGUCCGACGAUCGCCAAAAACCUUUCUUCAAUCCGUAUGGGAAGCAUUACAAGAUGUCACUUUAAUUAUAUCCGAAAUUGCAGCCACCGUAUCAUUGGGCCUUUCUUUUUAUCAGCCUCCAGAAGGGGAUAACAACAGAGGAUUGAGCAUCA
# Biological target: MSI1 full-length (mouse, UniProt Q61474 1-362)
# Assay: nsRBNS (natural sequence RNA bind-n-seq); RBNS binding buffer (assumed for nsRBNS): 25 mM Tris pH 7.5, 150 mM KCl, 3 mM MgCl2, 0.01% Triton X-100, 500 ug/ml BSA, 20 U/ml SUPERase-In, 4 C; UNK is unkempt and MSI1 is Musashi-1; names of the RNAs are library labels; protein concentration not given here; high values mean tight binding
# Chain of MSI1 full-length (Q61474 whole entry): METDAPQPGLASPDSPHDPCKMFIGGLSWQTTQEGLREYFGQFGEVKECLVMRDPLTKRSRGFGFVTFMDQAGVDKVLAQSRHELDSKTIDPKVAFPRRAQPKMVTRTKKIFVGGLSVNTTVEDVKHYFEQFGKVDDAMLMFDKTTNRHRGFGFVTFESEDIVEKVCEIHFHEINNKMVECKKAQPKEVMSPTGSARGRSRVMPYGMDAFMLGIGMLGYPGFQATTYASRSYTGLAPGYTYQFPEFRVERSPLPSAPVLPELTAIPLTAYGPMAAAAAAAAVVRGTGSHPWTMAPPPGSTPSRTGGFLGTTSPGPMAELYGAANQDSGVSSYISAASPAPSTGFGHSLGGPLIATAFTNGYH
row,Binder,binding signal [enrichment R]
1,B1,0.384
2,B2,0.211
3,B3,0.864
4,B4,1.27
5,B5,0.957
6,B6,1.04
7,B7,0.44
8,B8,12.8
9,B9,41.9
10,B10,37.4
11,B11,8.1
12,B12,1.21
13,B13,47.1
14,B14,0.464
15,B15,19.4
16,B16,1.6
17,B17,0.453
